From PubChem BioAssay (Tox21)
Several values for one entry are separate records, joined by “and”; a condition that tells them apart may be missing. Identical values can stand only once. More than one record can exist for a structure, and the calls need not agree. Activity calls are given as the source filed them. Unless noted, the call rests on the fitted dose curve; in most records, active means well fitted curve in the direction sought with a large enough effect in the repeat runs; inconclusive means weak or mixed curves; inactive means no such curve, though single readings can be large; an effect the other way counts as inactive or inconclusive.

Tests used:
[1] = qHTS assay to identify small molecule antagonists of the glucocorticoid receptor (GR) signaling pathway - cell viability counter screen (AID 720693); further: nearly all actives have a fitted effect of over 55% in size
[2] = qHTS assay for identifying genotoxic compounds that show differential cytotoxicity against isogenic chicken DT40 cell lines with known DNA damage response pathways - wild type cell line (AID 743012); further: nearly all actives have a fitted effect of over 60% in size; further: potency means the concentration at half of the fitted maximal effect
Outline: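 CellTiter-Glo luminescence readout of viability in wild type DT40 cells after 40 h compound exposure at 37 C/5% CO2; 300 cells/well; reagent incubated 30 min at room temperature before reading.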

[3] = qHTS assay for identifying genotoxic compounds that show differential cytotoxicity against isogenic chicken DT40 cell lines with known DNA damage response pathways - Rev3 mutant cell line (AID 743014); further: nearly all actives have a fitted effect of over 55% in size; further: potency means the concentration at half of the fitted maximal effect
[4] = qHTS assay for identifying genotoxic compounds that show differential cytotoxicity against isogenic chicken DT40 cell lines with known DNA damage response pathways - Rad54/Ku70 mutant cell line (AID 743015); further: nearly all actives have a fitted effect of over 60% in size; further: potency means the concentration at half of the fitted maximal effect
[5] = qHTS assay to identify small molecule antagonists of the androgen receptor (AR) signaling pathway - cell viability counter screen (AID 743033; further: nearly all actives have a fitted effect of over 45% in size)
[6] = qHTS assay to identify small molecule antagonists of the androgen receptor (AR) signaling pathway using the MDA cell line - cell viability counter screen (AID 743041; further: nearly all actives have a fitted effect of over 45% in size)
Outline: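 Cytotoxicity counter screen: MDA-kb2 AR-luc cells, compound + R1881, 16 h, 37C, 0% CO2; CellTiter-Fluor added at 15.5 h, fluorescence read after 30 min.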

[7] = system: thyroid hormone receptor (rat, GH3 cells); assay: qHTS assay to identify small molecule agonists of the thyroid receptor (TR) signaling pathway (AID 743066; calls by dose curve)
[8] = qHTS assay to identify small molecule antagonists of the estrogen receptor alpha (ER-alpha) signaling pathway - cell viability counter screen (AID 743074; calls by dose curve;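 further: HEK293 cells carrying ER-alpha-UAS-bla reporter stimulated with 17beta-estradiol; nearly all actives have a fitted effect of over 45% in size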)
[9] = molecular target: Estrogen receptor (Homo sapiens) (UniProt P03372); assay: qHTS assay to identify small molecule agonists of the estrogen receptor alpha (ER-alpha) signaling pathway (AID 743075; calls by dose curve; further: potency means the concentration at half of the fitted maximal effect)
Sequence of Estrogen receptor (Homo sapiens) (P03372 whole entry, looked up): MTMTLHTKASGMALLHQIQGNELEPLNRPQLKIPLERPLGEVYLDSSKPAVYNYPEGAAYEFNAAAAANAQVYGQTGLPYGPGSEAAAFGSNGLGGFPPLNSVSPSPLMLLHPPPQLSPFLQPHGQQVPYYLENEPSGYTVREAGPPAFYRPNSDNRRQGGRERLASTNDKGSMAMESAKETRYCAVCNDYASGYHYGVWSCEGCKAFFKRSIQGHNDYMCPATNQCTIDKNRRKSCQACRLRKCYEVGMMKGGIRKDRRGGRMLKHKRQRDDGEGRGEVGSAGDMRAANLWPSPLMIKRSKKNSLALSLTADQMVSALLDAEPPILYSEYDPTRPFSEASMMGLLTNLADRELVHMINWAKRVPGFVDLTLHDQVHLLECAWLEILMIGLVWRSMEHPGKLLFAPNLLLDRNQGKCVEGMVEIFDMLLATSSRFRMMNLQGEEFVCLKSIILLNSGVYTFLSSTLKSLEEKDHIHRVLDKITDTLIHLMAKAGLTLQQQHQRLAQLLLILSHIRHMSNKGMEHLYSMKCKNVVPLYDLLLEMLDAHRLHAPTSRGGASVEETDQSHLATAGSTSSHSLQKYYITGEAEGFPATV

[10] = molecular target: Estrogen receptor (Homo sapiens) (UniProt P03372); assay: qHTS assay to identify small molecule agonists of the estrogen receptor alpha (ER-alpha) signaling pathway using the BG1 cell line (AID 743079); further: nearly all actives have a fitted effect of over 20% in size; further: potency means the concentration at half of the fitted maximal effect
[11] = qHTS assay to identify small molecule antagonists of the estrogen receptor alpha (ER-alpha) signaling pathway using the BG1 cell line (AID 743080; calls by dose curve; further: nearly all actives have a fitted effect of over 25% in size; further: potency means the concentration at half of the fitted maximal effect)
Outline: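 Antagonist mode: compounds in DMSO were pinned onto BG1-Luc-4E2 cells alongside 17beta-estradiol agonist, incubated 21.5 h, and ERE-driven luciferase measured with ONE-Glo. Cytotoxicity was multiplexed using CellTiter-Fluor fluorescence.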

[12] = qHTS assay to identify small molecule antagonists of the estrogen receptor alpha (ER-alpha) signaling pathway using the BG1 cell line - cell viability counter screen (AID 743081);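 further: compound given together with 17beta-estradiol as the ER stimulus; series mostly up to about 70 µM; nearly all actives have a fitted effect of over 45% in size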
Aromatase (Homo sapiens) = Aromatase (Homo sapiens) (UniProt P11511); assay: qHTS assay to identify aromatase inhibitors (AID 743083); further: nearly all actives have a fitted effect of over 55% in size; further: potency means the concentration at half of the fitted maximal effect
Sequence of Aromatase (Homo sapiens) (P11511 whole entry, looked up): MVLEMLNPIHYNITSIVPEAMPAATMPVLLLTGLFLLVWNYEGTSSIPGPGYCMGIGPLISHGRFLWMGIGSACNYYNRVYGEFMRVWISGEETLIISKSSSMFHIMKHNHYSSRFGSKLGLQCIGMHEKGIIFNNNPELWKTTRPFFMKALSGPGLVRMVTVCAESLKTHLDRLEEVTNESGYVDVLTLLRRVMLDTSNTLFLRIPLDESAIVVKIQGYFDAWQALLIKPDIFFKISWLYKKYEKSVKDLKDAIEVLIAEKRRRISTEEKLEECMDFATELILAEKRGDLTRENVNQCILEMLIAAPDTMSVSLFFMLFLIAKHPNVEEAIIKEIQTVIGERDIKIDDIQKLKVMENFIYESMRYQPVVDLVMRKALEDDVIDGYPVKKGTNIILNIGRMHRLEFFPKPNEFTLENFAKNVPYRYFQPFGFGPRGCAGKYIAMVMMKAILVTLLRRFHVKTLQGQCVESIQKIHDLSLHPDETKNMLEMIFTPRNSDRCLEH

[13] = qHTS assay to identify small molecule antagonists of the thyroid receptor (TR) signaling pathway - cell viability counter screen (AID 743064); further: nearly all actives have a fitted effect of over 50% in size; further: potency means the concentration at half of the fitted maximal effect
Outline: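 GH3.TRE-Luc rat pituitary cells carrying a TRE-luciferase reporter were treated with compound plus 1 nM T3 (final) for 23.5 h at 37 °C. Viability was then read in the same wells by CellTiter-Fluor fluorescence after a further 30 min.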

[14] = qHTS assay to identify small molecule antagonists of the thyroid receptor (TR) signaling pathway (AID 743065); further: nearly all actives have a fitted effect of over 55% in size; further: potency means the concentration at half of the fitted maximal effect
Outline: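 GH3.TRE-Luc rat pituitary cells (two TREs driving luciferase) were dosed with compound, then stimulated with 1 nM T3 (final) for 23.5 h at 37 C. ONE-Glo luminescence was the read-out, with CellTiter-Fluor fluorescence as the cytotoxicity counter-screen.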

[15] = molecular target: Estrogen receptor (Homo sapiens) (UniProt P03372); assay: qHTS assay to identify small molecule antagonists of the estrogen receptor alpha (ER-alpha) signaling pathway (AID 743069; active means well fitted curve in the direction sought with a large enough effect in the signal ratio in the repeat runs, not every such curve was filed as active; inconclusive means weak or mixed curves, or effect the other way; inactive means no such curve, though single readings can be large or run the other way; the % refers to the signal ratio)
Outline: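 Beta-lactamase FRET fluorescence is read after 2 hr at room temperature with LiveBLAzer B/G substrate. Before that, ER-alpha-bla HEK293 cells sit 4 hr after plating, then receive compound plus 17beta-estradiol and incubate 18 hr at 37C.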

[16] = molecular target: Androgen receptor (Homo sapiens) (UniProt P10275); assay: qHTS assay to identify small molecule antagonists of the androgen receptor (AR) signaling pathway (AID 743035; active means well fitted inhibition curve with a large enough effect in the signal ratio in the repeat runs, not every such curve was filed as active; inconclusive means weak or mixed curves, or effect the other way; inactive means no such curve, though single readings can be large or run the other way; the % refers to the signal ratio; further: potency means the concentration at half of the fitted maximal effect)
Sequence of Androgen receptor (Homo sapiens) (P10275 whole entry, looked up): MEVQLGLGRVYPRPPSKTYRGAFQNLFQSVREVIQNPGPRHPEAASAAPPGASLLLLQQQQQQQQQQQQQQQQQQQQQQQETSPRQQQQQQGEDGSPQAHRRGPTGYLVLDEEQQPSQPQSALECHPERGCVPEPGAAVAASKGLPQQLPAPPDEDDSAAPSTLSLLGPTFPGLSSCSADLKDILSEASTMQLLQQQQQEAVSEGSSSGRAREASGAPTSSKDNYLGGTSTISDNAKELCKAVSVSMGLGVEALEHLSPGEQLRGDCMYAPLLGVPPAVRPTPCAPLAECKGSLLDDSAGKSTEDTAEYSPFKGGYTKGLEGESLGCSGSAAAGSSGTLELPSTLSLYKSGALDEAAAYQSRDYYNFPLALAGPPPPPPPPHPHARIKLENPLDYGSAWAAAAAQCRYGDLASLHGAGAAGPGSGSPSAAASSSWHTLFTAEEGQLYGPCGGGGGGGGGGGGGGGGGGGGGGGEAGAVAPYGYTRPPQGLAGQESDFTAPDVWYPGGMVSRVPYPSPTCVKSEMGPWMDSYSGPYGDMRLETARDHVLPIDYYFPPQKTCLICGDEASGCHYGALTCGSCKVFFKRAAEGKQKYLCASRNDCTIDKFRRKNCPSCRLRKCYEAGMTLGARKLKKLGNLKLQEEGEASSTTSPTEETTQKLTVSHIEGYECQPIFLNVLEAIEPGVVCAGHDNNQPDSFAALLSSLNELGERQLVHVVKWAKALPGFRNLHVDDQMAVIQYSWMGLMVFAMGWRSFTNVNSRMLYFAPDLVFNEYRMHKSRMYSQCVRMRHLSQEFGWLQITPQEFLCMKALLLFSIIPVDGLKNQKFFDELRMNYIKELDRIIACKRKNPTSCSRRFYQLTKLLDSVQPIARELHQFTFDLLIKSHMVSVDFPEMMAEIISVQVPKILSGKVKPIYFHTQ
Outline: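 AR-bla HEK293 reporter cells; 4 h settle at 37C/5% CO2; compound + R1881 agonist, 16 h at 37C; LiveBLAzer B/G FRET substrate 2 h RT; fluorescence intensity read. qHTS format.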

[17] = molecular target: Androgen receptor (Homo sapiens) (UniProt P10275); assay: qHTS assay to identify small molecule agonists of the androgen receptor (AR) signaling pathway using the MDA cell line (AID 743040; further: nearly all actives have a fitted effect of over 20% in size)
Outline: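 Luciferase read-out, ONE-Glo, 30 min RT. Cells: MDA-kb2 AR-luc, MMTV promoter with AR and GR response elements. Compound exposure 16 h, 37C, 0% CO2, after 5 h pre-incubation. qHTS agonist mode.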

[18] = molecular target: Androgen receptor (Homo sapiens) (UniProt P10275); assay: qHTS assay to identify small molecule antagonists of the androgen receptor (AR) signaling pathway using the MDA cell line (AID 743042; further: nearly all actives have a fitted effect of over 55% in size)
Outline: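 MDA-kb2 breast carcinoma cells carrying MMTV-luciferase (AR/GR responsive) were co-treated with compounds and the agonist R1881 for 16 h at 37C. Inhibition read as ONE-Glo luminescence; CellTiter-Fluor fluorescence measured in parallel for cytotoxicity.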

[19] = molecular target: Androgen receptor (Homo sapiens) (UniProt P10275); assay: qHTS assay to identify small molecule agonists of the androgen receptor (AR) signaling pathway (AID 743036; active means well fitted activation curve with a large enough effect in the signal ratio in the repeat runs, with a control signal flat, not every such curve was filed as active; inconclusive means weak or mixed curves, or effect the other way; inactive means no such curve, though single readings can be large or run the other way; the % refers to the signal ratio)
Outline: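 HEK293 cells stably carrying a UAS-driven beta-lactamase reporter (GeneBLAzer AR-UAS-bla-GripTite) were plated at 2,000 cells/well, rested 4 h at 37C, then exposed to compounds in DMSO for 16 h. LiveBLAzer B/G FRET substrate was added for 2 h at room temperature; fluorescence read.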

Measured: Potency

Cc1c(C)c2c(c(C)c1OC(=O)c1cccnc1)CC[C@@](C)(CCC[C@H](C)CCC[C@H](C)CCCC(C)C)O2
not listed: [13] | [14] | [15] | [16] | [17] | [18] | [19]
inactive: all other assays above

COC(=O)c1ccccc1C
not listed: [5] | [16] | [17] | [18] | [19]
inactive: all other assays above

CCC(C)n1ncn(-c2ccc(N3CCN(c4ccc(OC[C@H]5CO[C@](Cn6cncn6)(c6ccc(Cl)cc6Cl)O5)cc4)CC3)cc2)c1=O (some centres undefined)
inactive: [1] | [5] | [6] | [8] | [9] | [12] | Aromatase (Homo sapiens)
active: [2] 596 nM | [3] 422 nM | [4] 596 nM | [11] 13.3 µM

CCOc1ccc2ccccc2c1C(=O)N[C@@H]1C(=O)N2[C@@H]1SC(C)(C)[C@@H]2C(=O)O
not listed: [5] | [14] | [19]
inactive: all other assays above

CC1(C)CC(O)CC(C)(C)N1
not listed: [13] | [14] | [16] | [17] | [18] | [19]
inactive: all other assays above

COc1c(C)c2c(c(O)c1C/C=C(\C)CCC(=O)OCCN1CCOCC1)C(=O)OC2
active: [2] 531 nM | [3] 422 nM | [4] 422 nM | [16] 0.674 µM | [13] 1.68 µM | [14] 0.944 µM | [10] 13.3 µM
not listed: [5] | [9] | [11] | [15] | [19]
inactive: all other assays above

CCCCC/C=C\C/C=C\CCCCCCCC(=O)O
inactive and 54.5 µM (active): [4]
not listed: [6] | [14] | [16] | [17] | [18] | [19]
inactive: all other assays above

O=C(/C=C/c1ccccc1)OC/C=C/c1ccccc1
active: [2] 17200 nM | [3] 15400 nM | [4] 13700 nM | [10] 30.6 µM
not listed: [5] | [14]
inactive: all other assays above

OCC(F)(F)F
inactive: [1] | [2] | [3] | [4] | [5] | [6] | [14] | [7] | [8] | [12] | Aromatase (Homo sapiens)

CC(C)(C)NSc1nc2ccccc2s1
active: [16] 55.9 µM
not listed: [5] | [7] | Aromatase (Homo sapiens) | [14] | [15] | [19]
inactive: all other assays above

O=C(O)c1ccc2cc(C(=O)O)ccc2c1
not listed: [5] | [16] | [17] | [18] | [19]
inactive: all other assays above

C#CC1(O)CC[C@H]2[C@@H]3CCC4=CCCC[C@@H]4[C@H]3CC[C@@]21C (some centres undefined)
inactive and 61.1 µM (active): Aromatase (Homo sapiens)
inactive: [1] | [5] | [15] | [8] | [11] | [12]
active: [2] 11.4 µM and 13.7 µM | [3] 11.4 µM and 7.7 µM | [4] 11.4 µM and 15.4 µM | [13] 30.6 µM | [14] 30.6 µM | [9] 57.4 nM [inconclusive] and 77.6 nM [inconclusive] | [10] 40.3 nM and 21.7 nM

CC1=CCC(=C(C)C)CC1
active: [10] 68.6 µM
not listed: [6] | [7] | [13] | [14] | [16] | [17] | [18] | [19]
inactive: all other assays above

O=C(/C=C/c1ccc(O)c(O)c1)O[C@@H](C(=O)O)[C@@H](OC(=O)/C=C/c1ccc(O)c(O)c1)C(=O)O
inactive: [1] | [2] | [3] | [4] | [5] | [13] | [14] | [7] | [8] | [12] | Aromatase (Homo sapiens)

O=C(O)CCN(C1(C(=O)NO)CCCC1)S(=O)(=O)c1ccc(Oc2ccc(F)cc2)cc1
inactive: [1] | [2] | [3] | [4] | [5] | [13] | [7] | [8] | [12] | Aromatase (Homo sapiens)
